According to PubChem BioAssay (NCI):
Compounds without any hit were thinned out: in the full panel of roughly 79,000, 15% have a hit. Activity calls are given as the source filed them. Rule as the data show it: active = growth inhibition above about 70%; inactive = the rest.

Tests used:
[1] = NCI Yeast Anticancer Drug Screen. Data for the rad52 strain (AID 147);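 also: 0% = growth of vehicle-treated control cultures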; conditions: S. cerevisiae rad52 mutant growth inhibition, stronger effect = higher value
Summary of the method: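 Genetically altered yeast (DNA damage repair defect) treated with compound; inhibition calculated relative to vehicle.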

[2] = NCI Yeast Anticancer Drug Screen. Data for the wt1 strain (AID 149);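 also: 0% = growth of vehicle-treated wt1 cultures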; conditions: S. cerevisiae wt1 strain (SPY 50644) growth inhibition, stronger effect = higher value
Summary of the method: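 wt1 strain grown with compound or vehicle; inhibition taken from the growth difference.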

[3] = NCI Yeast Anticancer Drug Screen. Data for the rad50EPP+ strain (AID 151);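 also: 0% = growth of vehicle-treated control cultures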; conditions: S. cerevisiae rad50 mutant strain, stronger effect = higher value
Summary of the method: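 Strain rad50EPP+; compound exposure; % growth inhibition vs vehicle.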

[4] = NCI Yeast Anticancer Drug Screen. Data for the mgt1 strain (AID 153); conditions: S. cerevisiae mgt1 mutant growth inhibition, stronger effect = higher value
Summary of the method: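 Read-out: yeast growth inhibition vs vehicle control. Strain mgt1, drawn from a panel altered in DNA damage repair or cell cycle control.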

[5] = NCI Yeast Anticancer Drug Screen. Data for the rad50 strain (AID 155);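 also: 0% = growth of vehicle-only cultures of the same strain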; conditions: S. cerevisiae rad50 strain growth inhibition, stronger effect = higher value
Summary of the method: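 DNA repair mutant yeast, compound exposure, growth read-out; inhibition is taken relative to vehicle.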

[6] = NCI Yeast Anticancer Drug Screen. Data for the mec2-1 strain (AID 157); conditions: S. cerevisiae mec2-1 strain, stronger effect = higher value
Summary of the method: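 Cells of the genetically defined mec2-1 yeast strain are incubated with test compound. Inhibition of growth is calculated against vehicle-treated controls.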

[7] = NCI Yeast Anticancer Drug Screen. Data for the rad14 strain (AID 159);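 also: 0% = growth of vehicle-treated control cultures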; conditions: S. cerevisiae rad14 strain growth inhibition, stronger effect = higher value
Summary of the method: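 DNA repair-defective yeast, compound-exposed; % growth inhibition derived by comparison with vehicle-treated controls.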

[8] = NCI Yeast Anticancer Drug Screen. Data for the sgs1 mgt1 strain (AID 161);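 also: 0% = growth of cultures given vehicle only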; conditions: S. cerevisiae sgs1 mgt1 strain, stronger effect = higher value
Summary of the method: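 Mutant yeast exposed to compound; growth scored against vehicle-only wells.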

[9] = NCI Yeast Anticancer Drug Screen. Data for the CLN2oe strain (AID 163);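 also: 0% = growth of vehicle-only control cultures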; conditions: S. cerevisiae CLN2oe strain, stronger effect = higher value
Summary of the method: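 Strain altered in cell-cycle control, incubated with compound; growth compared to solvent-treated controls.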

[10] = NCI Yeast Anticancer Drug Screen. Data for the cln2 rad14 strain (AID 165);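 also: 0% = growth equal to vehicle treated cultures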; conditions: S. cerevisiae cln2 rad14 strain, stronger effect = higher value
Summary of the method: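 The screen exposed genetically defined yeast (cln2 rad14) to test compounds and scored growth inhibition relative to vehicle-treated controls.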

[11] = NCI Yeast Anticancer Drug Screen. Data for the bub3 strain (AID 167); conditions: S. cerevisiae bub3 mutant strain, stronger effect = higher value
Summary of the method: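 In this screen, a yeast mutant lacking normal mitotic checkpoint function is challenged with compound. Relative growth versus vehicle gives the inhibition value.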

[12] = NCI Yeast Anticancer Drug Screen. Data for the mlh1 strain (AID 171);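 also: 0% = growth of vehicle-treated control cultures of the same strain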; conditions: S. cerevisiae mlh1 strain growth inhibition, stronger effect = higher value
Summary of the method: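 Yeast screen: mutant strain plus compound, growth scored against vehicle control wells.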

[13] = NCI Yeast Anticancer Drug Screen. Data for the sgs1 strain (AID 173);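 also: 0% = growth of vehicle-only control cultures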; conditions: S. cerevisiae sgs1 mutant, stronger effect = higher value
Summary of the method: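 Inhibition of yeast growth served as the measure. The mutant strain was treated with each compound, and growth was normalised to cultures receiving vehicle alone.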

[14] = NCI Yeast Anticancer Drug Screen. Data for the mlh1 rad18 strain (AID 175); conditions: S. cerevisiae mlh1 rad18 strain growth inhibition, stronger effect = higher value
Summary of the method: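 Compound-treated yeast growth, normalised to vehicle controls. Strain bears defined DNA repair mutations.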

[15] = NCI Yeast Anticancer Drug Screen. Data for the rad18 strain (AID 177); conditions: S. cerevisiae rad18 mutant growth inhibition, stronger effect = higher value
Summary of the method: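 Inhibition values reflect reduced yeast growth compared with vehicle-treated controls, using a strain engineered with a DNA damage repair defect.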

[16] = at 5.0 µM (retest, dose inferred, filed as 0.5)
[17] = at 50.0 µM (retest, dose inferred, filed as 5.0)

Measured: growth inhibition

Cc1ccc2[nH]c3c(C)c4cc[n+](C)cc4c(C)c3c2c1
active: [1]; at 33.0 µM 89% | [1]; at 100.0 µM 97% | [2]; at 100.0 µM 79% | [3]; at 100.0 µM 88% | [4]; at 100.0 µM 94% | [5]; at 33.0 µM 83% | [5]; [17] 91% | [5]; at 50.0 µM 85.6% | [5]; at 100.0 µM 95% | [6]; [17] 71% | [6]; at 50.0 µM 79.8% | [6]; at 100.0 µM 94% | [7]; at 100.0 µM 90% | [8]; at 50.0 µM 85.7% | [9]; at 100.0 µM 95% | [11]; [17] 81% | [11]; at 100.0 µM 95% | [12]; at 100.0 µM 94% | [13]; at 100.0 µM 93% | [14]; [17] 72% | [15]; at 100.0 µM 93%
inactive: [1]; at 1.2 µM 25% | [1]; at 3.7 µM 14% | [1]; at 11.0 µM 34% | [2]; at 1.2 µM -6% | [2]; at 3.7 µM -12% | [2]; at 11.0 µM -10% | [2]; at 33.0 µM 6% | [3]; at 1.2 µM 35% | [3]; at 3.7 µM 21% | [3]; at 11.0 µM 31% | [3]; at 33.0 µM 49% | [4]; at 1.2 µM -18% | [4]; at 3.7 µM -15% | [4]; at 11.0 µM -23% | [4]; at 33.0 µM 47% | [5]; at 1.2 µM 12% | [5]; at 3.7 µM 16% | [5]; [16] 22% | [5]; at 11.0 µM 26% | [6]; at 1.2 µM -2% | [6]; at 3.7 µM 19% | [6]; [16] 15% | [6]; at 11.0 µM 8% | [6]; at 33.0 µM 55% | [7]; at 1.2 µM 16% | [7]; at 3.7 µM 6% | [7]; at 11.0 µM -8% | [7]; at 33.0 µM 41% | [8]; [16] 13% | [8]; [17] 8% | [9]; at 1.2 µM 42% | [9]; at 3.7 µM 37% | [9]; at 11.0 µM 36% | [9]; at 33.0 µM 63% | [10]; [16] 30% | [10]; [17] 37% | [10]; at 50.0 µM 62.3% | [11]; at 1.2 µM 10% | [11]; at 3.7 µM 24% | [11]; [16] 12% | [11]; at 11.0 µM 23% | [11]; at 33.0 µM 51% | [11]; at 50.0 µM 65.6% | [12]; at 1.2 µM 7% | [12]; at 3.7 µM 25% | [12]; at 11.0 µM 14% | [12]; at 33.0 µM 61% | [13]; at 1.2 µM 1% | [13]; at 3.7 µM -21% | [13]; at 11.0 µM 22% | [13]; at 33.0 µM 54% | [14]; [16] 14% | [14]; at 50.0 µM -26.9% | [15]; at 1.2 µM -11% | [15]; at 3.7 µM -1% | [15]; at 11.0 µM 1% | [15]; at 33.0 µM 37%
